These results are taken from PubChem BioAssay (EPA / NIEHS).

Activity calls are given as the source filed them. How the source made its calls: active means hit-call score of the fitted dose curve at least 0.9, where 1 is the maximum; inactive means score below 0.9.

The experiment is described as follows: ATG_AP_2_CIS: Attagene CIS-FACTORIAL HepG2 Assay for human Activator Protein 2 (AP-2) (AID 2282932). As to conditions: HepG2 AP-2 cis-reporter, Attagene transcription factor profiling; actives raise or lower the signal. A digest of the protocol:
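Transiently transfected HepG2 cells are exposed to chemical for 24 h. Reporter transcripts are then measured as fluorescence following RT-PCR and capillary separation, and gain- or loss-of-signal is fitted relative to DMSO.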
As to `CCC(Cc1c(I)cc(I)c(N)c1I)C(=O)O` (configuration not stated), the call was inactive.

With `C=C(C)CCCC`, the result was inactive.

For `OCC(F)(F)C(F)(F)C(F)(F)C(F)(F)C(F)(F)C(F)(F)CO`, the molecule was classed as inactive.

With `C[C@]12CC[C@H]3C(=CCc4cc(O)ccc43)[C@@H]1CCC2=O`, the result was inactive.

Take `Oc1ccc(C2(c3ccc(O)c(C4CCCCC4)c3)CCCCC2)cc1C1CCCCC1`: the molecule was classed as inactive.

Take `O=C(O)CCC(F)(F)C(F)(F)C(F)(F)C(F)(F)C(F)(F)C(F)(F)C(F)(F)F`: the molecule was called inactive.

As for `NCC(F)(F)C(F)(F)C(F)(F)C(F)(F)C(F)(F)C(F)(F)F`, the result was inactive.

For the molecule `CC(C)C(=O)OCc1ccccc1`, the outcome was inactive.

Turning to `CO[Si](C)(CCC(F)(F)C(F)(F)C(F)(F)C(F)(F)C(F)(F)C(F)(F)F)OC`, the outcome was inactive.

A word on the AC50: it is the midpoint of the concentration-response curve, whichever way the signal moves. `CCCCCCCCCc1ccc(OCCO)cc1`: the AC50 was 23.2 µM (active).

For `FC(F)(F)C(F)(F)C(F)(F)C(F)(F)C(F)(F)C(F)(F)C(F)(F)CCI`, the outcome was inactive.

With `C[Si](C)O[Si](C)C`, the molecule was classed as inactive.

`Cc1cnccn1`: the call was inactive.

As to `NCC(F)(F)C(F)(F)C(F)(F)C(F)(F)C(F)(F)C(F)(F)C(F)(F)C(F)(F)F`, the result was inactive.

As for `OCC(F)(F)C(F)(F)C(F)(F)CO`, the outcome was inactive.

Consider `CN(C)C(C)(C)CO`, for which the molecule was called inactive.

With `Nc1cc([N+](=O)[O-])cc(Cl)c1O`, the molecule was called inactive.

Turning to `CCCCCCCCCCCCC[N+](C)(C)Cc1ccccc1`, the outcome was inactive.

On to `OCCCc1cccnc1`, for which the molecule was classed as inactive.

Consider `O=C(Cl)C(F)(F)C(F)(F)C(F)(F)C(F)(F)C(F)(F)C(F)(F)C(F)(F)F`, for which the outcome was inactive.

Consider `Cc1cc(C)c(O)c(C(C)(C)C)c1`, for which the result was inactive.

For the molecule `CCC(=O)OC(C)c1ccccc1` (configuration not stated), the molecule was classed as inactive.
